8 molecules from PubChem BioAssay (EPA / NIEHS) can be followed below.

Experiment [1] in a line: TOX21_PR_BLA_Followup_Antagonist_viability: Viability Assessment in the Tox21 HEK293 Progesterone Receptor (PR) Antagonism Beta-lactamase Follow-Up Assay (AID 2283936; active = hit-call score of the fitted dose curve at least 0.9, where 1 is the maximum;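 also: hits lower the luminescence signal meaning cytotoxicity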). Summed up:
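PR-UAS-bla HEK293T cells (3,000/well, 2% charcoal-stripped FBS) given compound plus R5020 agonist, 16 h at 37C. CellTiter-Glo added after bla read, 30 min at room temperature; luminescence loss indicates cytotoxicity.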

Experiment [2] concerns the target PGR (gene 5241) (UniProt P06401). In words: TOX21_PR_LUC_Followup_Agonist: Tox21 HEK293 Progesterone Receptor (PR) Agonism Luciferase Follow-Up Assay (AID 2283937). Summed up: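 Cells: HEK293-PR-A-luc, 3,000/well, 10% charcoal-stripped FBS assay medium. Compound added after 5 h; 16 h, 37C, 0% CO2. ONE-Glo luciferase, luminescence. Positive fit vs DMSO.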
Experiment [3] shares this target. In words: TOX21_PR_LUC_Followup_Antagonist: Tox21 HEK293 Progesterone Receptor (PR) Antagonism Luciferase Follow-Up Assay (AID 2283938; active = hit-call score of the fitted dose curve at least 0.9, where 1 is the maximum;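 also: curve fitted upward as signal gain over DMSO baseline despite antagonist label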). Summed up:
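Luciferase reporter in HEK293-PR-A-luc cells: 16 h compound treatment at 37C, ONE-Glo luminescence detection, DMSO as negative control and baseline.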

Experiment [4] can be described thus: TOX21_PR_LUC_Followup_Antagonist_viability: Viability Assessment in the Tox21 HEK293 Progesterone Receptor (PR) Antagonism Luciferase Follow-Up Assay (AID 2283940; active = hit-call score of the fitted dose curve at least 0.9, where 1 is the maximum). Summed up:
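Multiplexed viability counter-screen: after 5 days in charcoal-stripped-FBS medium, HEK293-PR-A-luc cells are plated, pinned with DMSO-dissolved compounds for 16 h at 37C, and ATP content is quantified luminescently via CellTiter-Glo.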

Experiment [5] is described as follows: TOX21_PR_LUC_Followup_Agonist_viability: Viability Assessment in the Tox21 HEK293 Progesterone Receptor (PR) Agonism Luciferase Follow-Up Assay (AID 2283941; active = hit-call score of the fitted dose curve at least 0.9, where 1 is the maximum;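 also: loss of signal means cytotoxicity so actives lower viability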). Summed up: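 Cells were kept 5 days in charcoal-stripped serum medium before plating HEK293-PR-A-luc at 3,000 cells/well. After 5 h they received DMSO-dissolved compound and incubated 16 h at 37C. Viability was taken from CellTiter-Glo ATP luminescence.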

The nature of experiment [6]: CCTE_Harrill_HTTr_Viability_DMEM_6hr: (Pilot) CCTE's 6-hour Cell Viability Assessment for the High-Throughput Transcriptomics (HTTr) Platform, in MCF-7 cells cultured in DMEM + 10% fetal bovine serum, Harrill Lab (AID 2283973). Summed up:
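MCF-7 cells in DMEM + 10% FBS, eight-point dilution series, 6 h exposure. Membrane integrity by propidium iodide exclusion with high-content imaging; bidirectional fit versus DMSO.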

Experiment [7] can be described thus: CCTE_Harrill_HTTr_Viability_DMEM_12hr: (Pilot) CCTE's 12-hour Cell Viability Assessment for the High-Throughput Transcriptomics (HTTr) Platform, in MCF-7 cells cultured in DMEM + 10% fetal bovine serum, Harrill Lab (AID 2283974). Summed up:
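MCF-7 cells in DMEM + 10% FBS exposed 12 h to an eight-point dilution series; membrane integrity scored by propidium iodide exclusion with high-content imaging, bidirectional fitting versus DMSO.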

Experiment [8] can be described thus: CCTE_Harrill_HTTr_Viability_DMEM_24hr: (Pilot) CCTE's 24-hour Cell Viability Assessment for the High-Throughput Transcriptomics (HTTr) Platform, in MCF-7 cells cultured in DMEM + 10% fetal bovine serum, Harrill Lab (AID 2283975). Summed up:
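MCF-7 cells in DMEM with 10% FBS exposed for 24 hours to an eight-point dilution series. Membrane integrity by propidium iodide exclusion with high content imaging; bidirectional fit against DMSO.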

A short description of experiment [9]: CCTE_Harrill_HTTr_Viability_PRF_DMEM_6hr: (Pilot) CCTE's 6-hour Cell Viability Assessment for the High-Throughput Transcriptomics (HTTr) Platform, in MCF-7 cells cultured phenol red-free DMEM + 10% charcoal-stripped fetal bovine serum, Harrill Lab (AID 2283976). Summed up: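 MCF-7 cells in phenol red-free DMEM with 10% charcoal-stripped FBS exposed 6 hours to an eight-point dilution series. Propidium iodide exclusion imaged; curves fitted bidirectionally against DMSO.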

A short description of experiment [10]: CCTE_Harrill_HTTr_Viability_PRF_DMEM_12hr: (Pilot) CCTE's 12-hour Cell Viability Assessment for the High-Throughput Transcriptomics (HTTr) Platform, in MCF-7 cells cultured in phenol red-free DMEM + 10% charcoal-stripped fetal bovine serum, Harrill Lab (AID 2283977). Summed up:
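MCF-7 cells in phenol red-free DMEM with 10% charcoal-stripped FBS exposed 12 hours to an eight-point dilution series. Viability assessed by high-content imaging of propidium iodide exclusion; bidirectional fit versus DMSO.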

Experiment [11] is described as follows: CCTE_Harrill_HTTr_Viability_PRF_DMEM_24hr: (Pilot) CCTE's 24-hour Cell Viability Assessment for the High-Throughput Transcriptomics (HTTr) Platform, in MCF-7 cells cultured in phenol red-free DMEM + 10% charcoal-stripped fetal bovine serum, Harrill Lab (AID 2283980). Summed up:
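MCF-7 cells in phenol red-free DMEM with 10% charcoal-stripped FBS, eight-point dilution series, 24 h exposure. Membrane integrity by propidium iodide exclusion with high content imaging; bidirectional fit vs DMSO.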

Experiment [12] in a line: CCTE_Harrill_HTTr_Apoptosis_DMEM_6hr: (Pilot) CCTE's 6-hour Apoptosis Assessment for the High-Throughput Transcriptomics (HTTr) Platform, in MCF-7 cells cultured in DMEM + 10% fetal bovine serum, Harrill Lab (AID 2283981). Summed up: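 Caspase-3/7 activation read by high content imaging with CellEvent Caspase 3/7 Green in MCF-7 cells (DMEM + 10% FBS), 6 h after dosing; eight-point dilution series. Bidirectional fitting relative to DMSO baseline.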

Experiment [13] is described as follows: CCTE_Harrill_HTTr_Apoptosis_DMEM_12hr: (Pilot) CCTE's 12-hour Apoptosis Assessment for the High-Throughput Transcriptomics (HTTr) Platform, in MCF-7 cells cultured in DMEM + 10% fetal bovine serum, Harrill Lab (AID 2283982). Summed up: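 MCF-7 cells in DMEM + 10% FBS, exposed 12 h to an eight-point dilution series; caspase-3/7 activation imaged with CellEvent Green. Bidirectional fit versus DMSO.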

The target of experiment [14] is Thyroid hormone receptor alpha (Rattus norvegicus) + Thyroid hormone receptor beta (Rattus norvegicus) (UniProt P18113+P63059). As to the kind of experiment: TOX21_TR_LUC_GH3_Antagonist_Followup: Tox21 GH3 Thyroid Hormone Receptor Antagonism Luciferase Follow-Up Assay (AID 2283942; active = hit-call score of the fitted dose curve at least 0.9, where 1 is the maximum). Summed up:
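Rat pituitary GH3 cells with a TRα/TRβ-driven luciferase reporter, 5 h attachment, then 15 concentrations (92 uM to 5nM final) plus 1.0 nM T3 agonist, 24 h at 37C/5% CO2. ONE-Glo luminescence; signal change fitted against DMSO baseline.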

For the next experiment, the target named is THRA (gene 7067) (UniProt P10827). In words: TOX21_TRA_COA_Antagonist_Followup_ratio: Tox21 Thyroid Hormone Receptor alpha Antagonism through Coactivator Recruitment Follow-Up Assay, Ratio (AID 2283953; active = hit-call score of the fitted dose curve at least 0.9, where 1 is the maximum). Summed up:
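520:495 nm emission ratio (excitation 340 nm) reports fluorescein-SRC-2 peptide recruitment to GST-TRα LBD by TR-FRET with Tb anti-GST antibody. Values were normalized to DMSO (0%) and T3 control wells (100%); loss of signal indicated antagonism.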

In experiment [15] the target is THRB (gene 7068) (UniProt P10828). In words: TOX21_TRB_BLA_Antagonist_Followup_ratio: Tox21 Thyroid Hormone Receptor beta Antagonism Beta-lactamase (BLA) Follow-Up Assay, Ratio (AID 2283958; active = hit-call score of the fitted dose curve at least 0.9, where 1 is the maximum). Summed up: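 HEK293T TRb-bla (GAL4 DBD + hTRβ LBD), 2% cs-FBS phenol red-free DMEM, 5 h attach; cpds 11-pt triplicate, 18 h 37C; CCF4-AM 2 h RT; 460/530 ratio vs DMSO; CellTiter-Glo viability same wells.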
THRB (gene 7068), sequence (P10828 whole entry, looked up, the tested form may be a part): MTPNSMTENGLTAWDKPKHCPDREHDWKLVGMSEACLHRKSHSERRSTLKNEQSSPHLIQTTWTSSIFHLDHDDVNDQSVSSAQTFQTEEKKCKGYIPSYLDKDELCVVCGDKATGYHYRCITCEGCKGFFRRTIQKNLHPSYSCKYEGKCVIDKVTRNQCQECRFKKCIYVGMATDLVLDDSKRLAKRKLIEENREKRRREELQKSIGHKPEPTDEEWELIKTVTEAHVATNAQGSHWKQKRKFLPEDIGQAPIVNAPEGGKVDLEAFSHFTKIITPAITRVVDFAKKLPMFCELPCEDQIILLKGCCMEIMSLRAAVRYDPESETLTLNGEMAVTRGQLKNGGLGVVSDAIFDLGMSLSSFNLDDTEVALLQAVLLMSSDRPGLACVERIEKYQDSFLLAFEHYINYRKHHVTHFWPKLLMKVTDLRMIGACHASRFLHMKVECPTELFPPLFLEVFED

Experiment [16] is described as follows: TOX21_TRB_BLA_Antagonist_Followup_viability: Viability Assessment in the Tox21 Thyroid Hormone Receptor beta Antagonism Beta-lactamase (BLA) Follow-Up Assay (AID 2283961; active = hit-call score of the fitted dose curve at least 0.9, where 1 is the maximum). Summed up: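 In the same wells as the reporter read, cell health was gauged by CellTiter-Glo ATP luminescence, with signal loss indicating reduced viability. Cells had been exposed to test compounds for 18 h.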

Experiment [17] deals with THRB (gene 7068) (UniProt P10828). As to the kind of experiment: TOX21_TRB_COA_Antagonist_Followup_ratio: Tox21 Thyroid Hormone Receptor beta Antagonism through Coactivator Recruitment Follow-Up Assay, Ratio (AID 2283967; active = hit-call score of the fitted dose curve at least 0.9, where 1 is the maximum). Summed up: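 Cell-free TR-FRET coactivator recruitment with GST-tagged TRβ LBD (5.0 nM) and fluorescein-labeled SRC-2 peptide (200 nM) detected by terbium anti-GST antibody (2 nM). The 520:495 nm emission ratio was normalized to DMSO (0%) and T3 (100%).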

For experiment [18], the target named is Retinoic acid receptor RXR-alpha (Homo sapiens) (UniProt P19793). In words: TOX21_TR_RXR_BLA_Antagonist_Followup_ratio: Tox21 Thyroid Hormone Receptor beta Retinoid X Receptor alpha (RXRa) Antagonism Beta-lactamase (BLA) Follow-Up Assay, Ratio (AID 2283972; active = hit-call score of the fitted dose curve at least 0.9, where 1 is the maximum). Summed up:
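Compounds were tested in triplicate at 11 concentrations on RXRa-bla HEK293T cells for 16 h. Substrate cleavage ratio, normalized to DMSO, gave the endpoint.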

Experiment [19] in a line: TOX21_TR_RXR_BLA_Antagonist_Followup_viability: Viability Assessment in the Tox21 Thyroid Hormone Receptor beta Retinoid X Receptor alpha (RXRa) Antagonism Beta-lactamase (BLA) Follow-Up Assay (AID 2283979; active = hit-call score of the fitted dose curve at least 0.9, where 1 is the maximum). Summed up: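 RXRa-UAS-bla HEK293T cells seeded 2,500/well in phenol red-free DMEM with 2% charcoal-stripped FBS, attached 5 h, then exposed to compounds at 11 concentrations in triplicate for 16 h at 37C/5% CO2. Viability read by CellTiter-Glo ATP luminescence; bidirectional fit versus DMSO.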

Results filed as inconclusive are left out. Active and inactive are the calls of the source. The calls were made as follows, unless noted: active = hit-call score of the fitted dose curve at least 0.9, where 1 is the maximum; inactive = score below 0.9.

PGR (gene 5241), sequence (P06401 whole entry, looked up): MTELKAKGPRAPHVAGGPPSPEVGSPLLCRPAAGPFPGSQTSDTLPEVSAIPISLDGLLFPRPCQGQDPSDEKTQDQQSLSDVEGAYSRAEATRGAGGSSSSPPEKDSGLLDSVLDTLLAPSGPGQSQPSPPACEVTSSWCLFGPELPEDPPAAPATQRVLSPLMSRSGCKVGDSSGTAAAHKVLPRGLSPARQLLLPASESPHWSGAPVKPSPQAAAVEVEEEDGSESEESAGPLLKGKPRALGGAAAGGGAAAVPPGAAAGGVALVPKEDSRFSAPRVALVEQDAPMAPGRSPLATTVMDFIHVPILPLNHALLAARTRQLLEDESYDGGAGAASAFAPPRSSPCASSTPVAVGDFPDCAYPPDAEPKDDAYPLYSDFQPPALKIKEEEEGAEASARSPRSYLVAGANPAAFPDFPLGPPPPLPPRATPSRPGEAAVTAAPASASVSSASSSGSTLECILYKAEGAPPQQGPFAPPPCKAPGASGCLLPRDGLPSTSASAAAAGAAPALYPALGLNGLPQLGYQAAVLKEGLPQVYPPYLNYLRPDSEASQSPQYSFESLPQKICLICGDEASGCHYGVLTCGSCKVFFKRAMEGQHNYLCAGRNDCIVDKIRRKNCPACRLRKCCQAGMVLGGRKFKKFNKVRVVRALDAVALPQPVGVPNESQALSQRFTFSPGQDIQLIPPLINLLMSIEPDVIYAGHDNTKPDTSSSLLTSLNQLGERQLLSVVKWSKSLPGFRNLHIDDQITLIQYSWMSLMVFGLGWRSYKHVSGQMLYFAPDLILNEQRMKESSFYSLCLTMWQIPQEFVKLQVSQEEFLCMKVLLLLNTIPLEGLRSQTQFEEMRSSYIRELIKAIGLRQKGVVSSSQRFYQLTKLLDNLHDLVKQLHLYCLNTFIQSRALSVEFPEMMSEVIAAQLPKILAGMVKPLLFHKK
Retinoic acid receptor RXR-alpha (Homo sapiens), sequence (P19793 whole entry, looked up): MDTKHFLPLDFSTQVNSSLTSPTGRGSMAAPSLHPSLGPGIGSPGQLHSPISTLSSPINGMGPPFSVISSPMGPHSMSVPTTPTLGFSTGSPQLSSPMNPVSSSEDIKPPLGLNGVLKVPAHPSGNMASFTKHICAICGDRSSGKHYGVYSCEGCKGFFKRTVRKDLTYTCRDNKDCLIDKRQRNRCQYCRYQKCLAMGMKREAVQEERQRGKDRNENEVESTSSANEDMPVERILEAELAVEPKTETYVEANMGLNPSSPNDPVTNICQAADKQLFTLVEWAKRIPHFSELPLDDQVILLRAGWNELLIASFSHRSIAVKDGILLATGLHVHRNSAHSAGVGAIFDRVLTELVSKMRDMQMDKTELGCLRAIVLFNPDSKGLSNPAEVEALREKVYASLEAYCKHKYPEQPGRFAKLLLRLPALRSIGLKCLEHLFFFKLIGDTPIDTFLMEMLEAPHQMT
THRA (gene 7067), sequence (P10827 whole entry, looked up, the tested form may be a part): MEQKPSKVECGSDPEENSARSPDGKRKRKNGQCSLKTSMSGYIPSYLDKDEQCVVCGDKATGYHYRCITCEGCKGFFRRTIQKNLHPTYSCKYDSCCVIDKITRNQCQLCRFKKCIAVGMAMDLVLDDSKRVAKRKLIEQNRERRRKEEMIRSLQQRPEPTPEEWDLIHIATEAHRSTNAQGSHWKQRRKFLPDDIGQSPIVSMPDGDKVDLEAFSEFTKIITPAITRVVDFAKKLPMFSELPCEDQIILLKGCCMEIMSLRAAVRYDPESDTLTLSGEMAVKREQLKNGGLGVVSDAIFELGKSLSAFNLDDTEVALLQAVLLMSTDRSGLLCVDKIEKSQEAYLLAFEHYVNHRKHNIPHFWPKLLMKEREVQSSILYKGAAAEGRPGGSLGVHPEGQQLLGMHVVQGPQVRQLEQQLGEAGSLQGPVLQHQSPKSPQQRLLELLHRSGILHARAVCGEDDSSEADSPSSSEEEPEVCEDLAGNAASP

As for `CC1(C)CCC(=Cc2ccc(Cl)cc2)C1(O)Cn1cncn1` (stereo unspecified), the molecule was classed as inactive (in experiment [1]; with PGR (gene 5241) [2]; in the experiment with PGR (gene 5241) [3]; in [4]; in experiment [5]).

Take `CCN(CC)C(=O)C(C)Oc1cccc2ccccc12` (stereo unspecified): the molecule was classed as inactive (in experiment [1]; with PGR (gene 5241) [3]; in experiment [5]).

On to `CCOC(=O)C(C)OC(=O)c1cc(Oc2ccc(C(F)(F)F)cc2Cl)ccc1[N+](=O)[O-]` (stereo unspecified), for which the outcome in [6], in experiment [7], in experiment [8], in [9], in experiment [10] and in experiment [11] was inactive. Further, the result in [12] and in [13] was inactive.

With `CC1(C)C(C=C(Cl)Cl)C1C(=O)OC(C#N)c1cccc(Oc2ccccc2)c1` (stereo unspecified), the result in [6], in [7], in experiment [8], in [9], in experiment [10] and in experiment [11] was inactive. The result in experiment [12] and in experiment [13] was inactive.

On to `C=CCOC(=O)C(C)(C)OC(=O)c1cc(-n2c(=O)cc(C(F)(F)F)n(C)c2=O)ccc1Cl`, for which the outcome in experiment [6], in experiment [7], in experiment [8], in [9], in experiment [10] and in [11] was inactive. For the same molecule, the outcome in experiment [12] and in experiment [13] was inactive.

Take `Cc1c(COC(=O)[C@@H]2[C@H](/C=C(\Cl)C(F)(F)F)C2(C)C)cccc1-c1ccccc1`: the result in experiment [6], in [7], in experiment [8], in [9], in experiment [10] and in [11] was inactive. In addition, the outcome in experiment [12] and in experiment [13] was inactive.

`N#Cc1c[nH]cc1-c1cccc2c1OC(F)(F)O2`: the result in experiment [1], in experiment [4] and in experiment [5] was inactive. Moreover, in the experiment with PGR (gene 5241) [3], the AC50 was 7.11 µM (active).

In the case of `CO/N=C(/C1=NOCCO1)c1ccccc1Oc1ncnc(Oc2ccccc2Cl)c1F`, the AC50 in [14] was 16.5 µM (active); with THRB (gene 7068) [15], 54.6 µM (active); in [16], 38.3 µM (active); in [19] it was 52 µM (active). Also, the outcome (in the experiment with THRA (gene 7067); with THRB (gene 7068) [17]; in [18]) was inactive.
